# HCMV antiviral: human cytomegalovirus inhibition | HFF cells, HCMV-luciferase reporter, 72 h; stronger effect = lower value | activity change, negative = inhibition, % at 57.5 µM | 4.5% of 410,000 active | AID 1259415; in the data active = activity change below about -60%; inconclusive = no clear call, values can overlap the other calls; inactive = above about -39%
#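 Two-dose cell screen: HFF monolayers treated with compounds and infected with luciferase-expressing HCMV at 1 PFU/cell, 72 h at 37C, then lysed for luciferase measurement.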
# HCV inh: inhibitors of hepatitis C virus infection; Huh7.5.1 HCVcc-Cre infection, luciferase reporter, 44 h; AID 651820; 3.4% of 340,000 active; Potency, µM (highest dose often 41.8 µM), for inactives: at the top dose activity change, negative = inhibition, actives largely listed as inhibitors; active = well fitted inhibition curve with a large enough effect; inconclusive = small, poorly fitted or top-dose-only effect, or another doubt; inactive = no such curve, though single readings can be large or run the other way; note: potency is the fitted concentration of half-maximal effect
#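 Luciferase read-out (15 sec integration) after a 15 min room-temperature substrate step quantifies HCVcc-Cre infection. Cells, 1,000 per well, had compound added 4 h post-plating, then virus at ~0.5 moi, and were cultured 44 h.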
# VACV mCherry inh: inhibitors of vaccinia virus infection (mCherry reporter signal); Vaccinia virus mCherry reporter infection, fluorescence; Potency, µM (titrated, usually from 36.5 µM), inactives show at the top dose activity change, negative = inhibition, actives largely listed as inhibitors; 0.63% of 310,000 active; calls by dose curve; tested in A549 cells; note: potency is the fitted concentration of half-maximal effect; nearly all actives have a fitted effect of over 35% in size
# VACV Venus inh: inhibitors of vaccinia virus (Venus reporter). AID 720580. 0.46% of 330,000 active. Vaccinia virus Venus reporter expression, fluorescence. Potency, µM (highest dose often 36.5 µM), for the others: at the highest dose activity change, negative = inhibition, actives largely listed as inhibitors; calls by dose curve; tested in A549 cells; note: potency is the fitted concentration of half-maximal effect; nearly all actives have a fitted effect of over 30% in size
# LASV entry inh: inhibitors of Lassa virus binding or cell entry; Lassa virus pseudotype entry inhibition, cell reporter; Potency, µM (highest dose often 37.9 µM), without a hit: at the highest dose activity change, negative = inhibition, most hits filed as inhibitors; 1.2% of 300,000 active; AID 540256; calls by dose curve; tested in HEK293 cells; note: potency is the fitted concentration of half-maximal effect; nearly all actives have a fitted effect of over 50% in size
# Marburg entry inh: blocks Marburg virus binding to or entry into cells | Marburg virus pseudotyped entry inhibition, cell reporter | Potency, µM (titrated, usually from 37.8 µM), for inactives: at the top dose activity change, negative = inhibition, usual class: inhibitors | 1.8% of 300,000 active; calls by dose curve; tested in HEK293 cells; note: potency is the fitted concentration of half-maximal effect
# Active calls of the source: *; i = inactive; ? = inconclusive; · = no result given; [ ] = dose if it differs, or a comment. Hits are enriched below; roughly 7.8% of the tested compounds scored in any of these assays. % is set by controls: 0 for no effect and ±100 for the full control effect.
SMILES,HCMV antiviral,HCV inh,VACV mCherry inh,VACV Venus inh,LASV entry inh,Marburg entry inh
CCN1CCN(CCCNC(=O)C2c3ccccc3C(=O)N(c3ccc(OC)cc3)C2c2ccc(OC)cc2)CC1 (stereo not given),-61.7*,-1.9%,i,0.0%,1.5%[46.1 µM],?
Cc1ccc(NC(=O)c2ccc(Cl)c(S(=O)(=O)N3CCCCCC3)c2)nc1,-68.3*,?,-12.9%,-10.6%,-30.0%,-18.0%[46.1 µM]
Cc1ccc(-n2ncc(C(=O)NCc3ccccc3C)c2-n2cccc2)cc1,?,·,-14.1%,-16.2%,3.0%[46.1 µM],·
Fc1cc(F)cc(NC(=S)Nc2ccccc2N2CCOCC2)c1,-62.2*,-22.0%,-19.2%,-8.6%,-9.3%[46.1 µM],?
CCCCc1nc(N2CCN(C(=O)c3ccco3)CC2)c(C#N)c2c1CCCC2,0.0,14.1µM*,·,·,·,·
COc1ccc(-c2oc3ccc(-c4cc(OC)c(OC)c(OC)c4)cc3c2C(=O)c2ccc(OC)nc2)cc1,-99.0*,48.4%,-10.4%,-12.4%,·,·
COc1ccc(NC(=O)CC2C(=O)N(c3cccc(OC)c3)C(=O)N2CCc2cccs2)cc1 (stereo not given),-5.1,·,-10.3%,3.7%,?,1.2%[46.1 µM]
O=C(Nc1ccc2ccccc2c1)c1cnccn1,104.4,8.0%,·,·,?,?
COc1cc(CNCCc2ccc(S(N)(=O)=O)cc2)ccc1OCc1ccc(Cl)cc1,-93.1*,4.47µM*,·,·,?,?
COc1ccccc1-n1ccnc1SCC(=O)NC1CCCC1,63.0,?,-9.3%,-0.3%,·,4.7%[46.1 µM]
COC(=O)C(NC(=O)OCc1ccccc1)(c1ccc(Br)cc1)C(Nc1ccccc1)c1ccccc1 (stereo not given),39.2,·,·,·,·,·
OC(CNCCc1ccc(C(F)(F)F)cc1)COc1ccc2ccccc2c1 (stereo not given),-33.7,?,-21.7%,?,16.4µM*,?
CN(Cc1ccccc1)Cc1nc2c(c(=O)n(C)c(=O)n2C)n1Cc1ccccc1Cl,-8.3,?,·,·,?,?
CCSc1nc2ccccc2n1C(=O)/C=C/c1ccc(OC)c(OC)c1,-100.3*,?,28.2µM*,?,6.31µM*,?
CN1CCN(c2c(/C=N/O)c3ccccc3n2C)CC1,·,-17.8%,-5.6%,-6.9%,17.4%[46.1 µM],9.0%[46.1 µM]
COC(=O)C1CCCCN1Cc1ccc2c(c1)CN(C1CCSCC1)CCO2 (stereo not given),·,·,-5.7%,-6.0%,·,·
COc1ccc(C(=O)C(=O)N2CCN(C(=O)OCc3ccccc3)CC2)cc1,-30.0,·,-27.7%,-4.5%,·,·
Cc1ccc(CNC(=O)COC(=O)c2ccccc2OCC(=O)Nc2ccc(Br)cc2)cc1,·,·,i,-14.2%,·,·
CN(c1ccc(C(=O)NCC2CCCO2)cc1)S(=O)(=O)c1ccc(Cl)cc1 (stereo not given),3.0,·,-10.9%,-16.5%,·,·
O=C(c1ccc(Br)cc1)c1sc(N2CCOCC2)nc1-c1ccccc1,42.5,7.94µM*,-2.8%,-7.4%,?,?
O=C(c1ccc(F)cc1)c1cn(Cc2ccccc2F)c2cc3c(cc2c1=O)OCCO3,-36.6,·,-12.6%,-9.4%,-7.0%[46.1 µM],-10.0%[46.1 µM]
C=Cc1ccc(C(=O)N2CCc3c(cnc(C)c3CNC(=O)c3ccc4c(c3)OCO4)C2)cc1,·,·,-8.7%,-5.8%,·,·
O=C(/C=C/c1ccc(S(=O)(=O)NCc2ccco2)cc1)NCc1ccccc1Cl,-38.2,?,?,?,?,?
Cc1ccc(OCC(=O)Nc2cc(-c3cccc(C)c3)nn2-c2ccccc2)cc1,87.5,·,-13.3%,-11.2%,6.9%[46.1 µM],·
C#CCOCCOCCOCCNc1nc(N2CCN(C(=O)CCCCCCCCCCNC(=O)[C@H]([C@@H](C)CC)n3cc(CCCCCN)nn3)CC2)nc(N2CCN(C(=O)CCCCCCCCCCNC(=O)[C@H](CO)n3cc(CCCCCN)nn3)CC2)n1,·,?,?,10µM*,·,·
SMILES,HCMV antiviral,HCV inh,VACV mCherry inh,VACV Venus inh,LASV entry inh,Marburg entry inh
CC1Oc2cc3oc4c(O)c5c(cc4c(=O)c3c(O)c2C1(C)C)C=CC(C)(C)O5 (stereo not given),·,5.01µM*,-14.9%,-12.8%,·,·
COCCn1c(C)cc(C(=O)COC(=O)c2ccccc2Br)c1C,-82.5*,-17.9%,-10.0%,-9.0%,·,·
NC(=S)N/N=C1\CCSc2ccc(Cl)cc21,-99.5*,?,?,?,-1.2%,-19.4%[46.1 µM]
COc1ccc(/C(O)=C2\C(=O)C(=O)N(CCN3CCOCC3)[C@H]2c2ccccn2)cc1,·,·,·,·,·,2.0%[46.1 µM]
CC(=O)c1ccc(N2CCC(c3cc(-c4ccc(Cl)cc4)n[nH]3)CC2)c([N+](=O)[O-])c1,·,?,·,·,-21.4%,-27.6%
O=C1C=CC2(O[C@H](c3ccccc3)[C@@H](c3ccccc3)O2)[C@H](Sc2ccccc2O)C1,-99.5*,?,10µM*,?,6.31µM*,?
Fc1cccc(-n2ncc(-c3nnnn3-c3ccccc3)c2C(F)(F)F)c1,-24.2,?,·,·,?,-2.0%
Cc1nn(Cc2ccc(Cl)cc2Cl)c(C)c1NC(=O)c1ccc(COc2cc(Cl)ccc2Cl)o1,-39.8,?,?,?,-16.6%,?
COc1ccc(-c2noc([C@@H]3O[C@H](CO)[C@H](O)[C@H](O)[C@H]3O)n2)cc1OC,25.9,·,21.5%,-1.6%,·,·
CCN(CC)S(=O)(=O)c1cc(NC(=O)CCc2c(C)noc2C)ccc1C,16.1,?,i,-11.5%,-15.0%[46.1 µM],?
O=C(Nc1ccc(S(=O)(=O)N2CCCCCC2)cc1)c1ccc(Br)o1,?,?,·,·,9.2µM*,?
Cc1cc(C(=O)CCl)c(C)n1Cc1ccco1,-97.1*,?,-10.5%,0.7%,?,?
Cc1ccc(-c2nnc(Nc3ccc4c(c3)OCO4)c3ccccc23)cc1S(=O)(=O)NCCO,-93.8*,-12.4%,?,?,-15.7%,-14.8%
CN(Cc1ccccc1)c1ncnc2sccc12,0.0,8.91µM*,i,-8.1%,-20.8%,?
CCc1ccc(C(=O)N2CCN(c3ccc(NC(=O)c4ccco4)cc3)CC2)cc1,13.1,·,-2.7%,-11.7%,?,18.2%

# Screening data (PubChem)
